We go through 40 compounds from PubChem BioAssay (Tox21).

Each structure is given as a SMILES string. Inconclusive results are not listed. Entries that show only a call come without a potency. Activity calls are given as the source filed them. Calls follow the shape of the dose curve; as a rule, active = well fitted activation curve with a large enough effect in the repeat runs; inconclusive = weak or mixed curves; inactive = no such curve, though single readings can be large or run the other way.

A short description of the test: qHTS assay for small molecules that induce genotoxicity in human embryonic kidney cells expressing luciferase-tagged ATAD5 (AID 651632). Also: nearly all actives have a fitted effect of over 15% in size. Particulars: HEK293T ATAD5-luciferase induction, 16 h; series mostly up to 83.3 µM. An excerpt: U.S. Tox21 Program National Center for Advancing Translational Sciences [NCATS] NIH Chemical Genomics Center [NCGC] U.S. Environmental Protection Agency [EPA] National Institutes of Environmental Health Sciences [NIEHS] National Toxicology Program [NTP] U.S. Food and Drug Administration [FDA] Tox21 Assay Overview: As cancer cells divide rapidly and during every cell division they need to duplicate their genome by DNA replication. The failure to do so results in the cancer cell death. Based on this concept, many chemotherapeutic agents were developed but have limitations such as low efficacy and severe side effects etc. A new cell based assay was developed to find the compounds that effectively block DNA replication either by directly damaging DNA or by inhibiting other cellular mechanisms. Enhanced Level of Genome Instability Gene 1 (ELG1; human ATAD5) protein levels increase in response to various types of DNA damage. Using a luciferase reporter-gene tagged with ATAD5, a cell-based assay [developed by Kyungjae Myung, NHGRI, NIH] was used to measure the induction of ATAD5 in human embryonic kidney cells (HEK293T). So, increase in luciferase activity can be used to identify the compounds that cause genetic stress.
Tox21 Assay Protocol Summary: For genotoxicity screening, 2,000 cells in 5 uL/well were dispensed into white, solid-bottom 1536-well plates using a Multidrop Combi (Thermo Scientific) dispenser. Following transfer of 23 nL compound or DMSO vehicle by a pin tool, the plates were incubated 16 hr at 37C and 5% CO2. 5 ul Amplite (AAT Bioquest, Inc.) was then added to each plate and following 30 min incubation at room temperature, luciferase activity was quantified on a ViewLux CCD-based plate reader.
For orientation: Quantitative high-throughput screening tests each substance at several concentrations.
`CCCCCCCCCCCCOCCOCCOCCOCCOCCOCCOCCOCCOCCO`: the Potency result was “inactive”.
Regarding `C=C(C)c1cccc(C(=C)C)c1`, the Potency result was “inactive”.
In the case of `CCCCCC(C)OC(=O)COc1ccc(Cl)c2cccnc12` (stereo not given), the Potency entry is “inactive”.
For the compound `Oc1c(I)cc(Cl)c2cccnc12`, the Potency entry is “inactive”.
On to `CCCCC(CC)COC(=O)CCCCC(=O)OCc1ccccc1` (stereo not given), for which the Potency result is “inactive”.
The same measure for `CCCCCCCC/C=C\CCCCCCCCN`: “inactive”.
Consider `Cc1cc(C)c(/C=C2\C(=O)Nc3ccccc32)[nH]1`, for which the Potency entry is “inactive”.
The result for `CCCCOC(=O)CO` reads “inactive”.
As to `CC(CO)Oc1ccccc1` (stereo not given), the Potency result was “inactive”.
The same measure for `Cc1ccc(C(=O)O)cc1`: “inactive”.
Take `CC(C)(C)c1ccc(C(O)CCCN2CCC(C(O)(c3ccccc3)c3ccccc3)CC2)cc1` (stereo not given): the Potency entry is “inactive”.
The same measure for `CCC(CC)(CC(=O)Nc1cccc(/C=C/c2nc(C3CCC3)cs2)c1)C(=O)O`: “inactive”; for `COC(=O)C1=C(C)NC(C)=C(C(=O)OCCN2CCN(C(c3ccccc3)c3ccccc3)CC2)C1c1cccc([N+](=O)[O-])c1` (stereo not given): “inactive”; for `CC/C=C\CCCCCO`: “inactive”.
The same measure for `Cc1nc(-c2ccc(Cl)cc2)oc1COC(C)(C)C(=O)O`: “inactive”; for `O=[N+]([O-])c1ccc(O)cc1C(F)(F)F`: “inactive”; for `CC(C(=O)O)c1ccc2c(c1)[nH]c1ccc(Cl)cc12` (stereo not given): “inactive”.
For the compound `CCC(=O)C(=O)CC`, the Potency entry was “inactive”.
The same measure for `CCCCCCCCCCCCCC[N+](C)(C)Cc1ccccc1`: “inactive”.
Turning to `CCOC(=O)Cn1cccc1-c1nc(-c2ccc(OC)cc2)c(-c2ccc(OC)cc2)s1`, the Potency result is “inactive”.
In the case of `O=C1CCCCCCCCCCCCCCCO1`, the Potency entry was “inactive”.
`CCCCNS(=O)(=O)c1ccc(C)cc1`: the Potency result was “inactive”.
The same measure for `Cc1nc2n(c(=O)c1CCN1CCC(c3noc4cc(F)ccc34)CC1)CCCC2`: “inactive”.
The result for `Nc1ccc(NCCO)c([N+](=O)[O-])c1` reads “inactive”.
The same measure for `CC(C)NC[C@@H](O)COc1ccc(CC(N)=O)cc1`: “inactive”.
`OC[C@H]1O[C@H](O[C@H]2O[C@H](CO)[C@@H](O)[C@H](O)[C@H]2O)[C@H](O)[C@@H](O)[C@@H]1O`: the Potency entry was “inactive”.
The same measure for `CCN1C(=O)c2ccccc2C1Nc1ccc(OCCN2CCCCC2)cc1` (stereo not given): “inactive”.
The same measure for `CN1CCCCC1CCN1c2ccccc2Sc2ccc(S(C)=O)cc21` (stereo not given): “inactive”; for `COc1cc(C)ccc1O`: “inactive”.
The same measure for `CCOc1ccc2ccccc2c1C(=O)N[C@@H]1C(=O)N2[C@@H]1SC(C)(C)[C@@H]2C(=O)O`: “inactive”.
`CCCCCCCCCCCC(=O)OCC(C)OC(=O)CCCCC(=O)O` (stereo not given): the Potency result is “inactive”.
The result for `OC12N=C(c3ccccc3)SC1Cc1cc(Cl)ccc12` (stereo not given) reads “inactive”.
The same measure for `COc1cc(S(=O)(=O)O)c(C)cc1N=Nc1c(O)ccc2cc(S(=O)(=O)O)ccc12`: “inactive”; for `CN(C)c1ccc(C(=C2C=CC(=[N+](C)C)C=C2)c2ccc(N(C)C)cc2)cc1`: “inactive”; for `CCC(CC)C(C)CCOC(C)=O` (stereo not given): “inactive”.
The same measure for `CCC(C)n1ncn(-c2ccc(N3CCN(c4ccc(OC[C@H]5CO[C@](Cn6cncn6)(c6ccc(Cl)cc6Cl)O5)cc4)CC3)cc2)c1=O` (stereo not given in full): “inactive”.
As to `CCC(=O)OC(=O)CC`, the Potency entry is “inactive”.
The same measure for `Cc1c2ccccc2c(C)c2c1ccc1ccccc12`: “inactive”.
The same measure for `Nc1ccc(C(=O)O)c(O)c1`: “inactive”.
The same measure for `C#CC1(O)CC[C@H]2[C@@H]3CCC4=CCCC[C@@H]4[C@H]3CC[C@@]21C` (stereo not given in full): “inactive”.
